# Data from PubChem BioAssay (Tox21).
# Inconclusive results are not listed. Entries that show only a call come without a potency. Active and inactive are the calls of the source. Calls follow the shape of the full dose curve.
# Molecular target: Thyrotropin receptor (Homo sapiens) (UniProt P16473)
# Assay: qHTS assay to identify small molecule antagonists of the thyroid stimulating hormone receptor (TSHR) signaling pathway (AID 1259385); also: nearly all actives have a fitted effect of over 20% in size
# Details: TSHR-HEK293 cAMP HTRF, TSH-stimulated antagonist mode; series mostly up to 92.4 µM
# Excerpt: U.S. Tox21 Program National Center for Advancing Translational Sciences [NCATS] NIH Chemical Genomics Center [NCGC] U.S. Environmental Protection Agency [EPA] National Institutes of Environmental Health Sciences [NIEHS] National Toxicology Program [NTP] U.S. Food and Drug Administration [FDA] Tox21 Assay Overview: TSHR is the receptor for thyrotropin (thyroid stimulating hormone or TSH), a member of the glycoprotein hormone family. TSH is released by the anterior pituitary gland and is the main regulator of thyroid gland growth and development. Upon binding circulating thyrotropin, a G-protein signal cascade activates adenylyl cyclase and […] cAMP concentration is increased. cAMP is a key second messenger involved extensively in cellular signal transduction pathways associated with the majority of G-protein coupled receptors (GPCRs). The activation of these GPCRs by neurotransmitters, lipids, nucleotides, peptides and hormones results in the activation or the inhibition of plasma membrane-bound adenylate cyclase through heterotrimeric G-proteins. A cell-based TSHR assay can be used to screen chemical compounds that modulate TSHR either in agonist or antagonist mode.
# Tox21 Assay Protocol Summary: TSHR-Hek293 cells were dispensed at 800 cells/4uL/well in 1536-well white plates using a Multidrop dispenser. After the assay plates were incubated at a 37C/5% CO2 incubator for 18 hrs, 23 nL of compounds dissolved in DMSO, positive controls or DMSO only was transferred to the assay plate by a pin tool, followed by 1 ul medium containing Ro20-1724. For the antagonist mode screening, 1 uL of TSH was added on the top of the cell/compound mixtures to achieve a final agonist concentration of 1.5 ng/mL. After 30 min of incubation at room temperature, 2.5 ul/well of cAMP-d2 and 2.5 ul/well of anti-cAMP-cryptate were added respectively into the assay plates using a Flying Reagent Dispenser. The plates were incubated at room temperature for 1 hr. The fluorescence intensity in the plates was measured using an Envision plate reader. Each test compound was measured at 15 concentrations and in triplicates.
# Potency is read from the fitted curve at half-maximal effect.
# Chain of Thyrotropin receptor (Homo sapiens) (P16473 whole entry, looked up): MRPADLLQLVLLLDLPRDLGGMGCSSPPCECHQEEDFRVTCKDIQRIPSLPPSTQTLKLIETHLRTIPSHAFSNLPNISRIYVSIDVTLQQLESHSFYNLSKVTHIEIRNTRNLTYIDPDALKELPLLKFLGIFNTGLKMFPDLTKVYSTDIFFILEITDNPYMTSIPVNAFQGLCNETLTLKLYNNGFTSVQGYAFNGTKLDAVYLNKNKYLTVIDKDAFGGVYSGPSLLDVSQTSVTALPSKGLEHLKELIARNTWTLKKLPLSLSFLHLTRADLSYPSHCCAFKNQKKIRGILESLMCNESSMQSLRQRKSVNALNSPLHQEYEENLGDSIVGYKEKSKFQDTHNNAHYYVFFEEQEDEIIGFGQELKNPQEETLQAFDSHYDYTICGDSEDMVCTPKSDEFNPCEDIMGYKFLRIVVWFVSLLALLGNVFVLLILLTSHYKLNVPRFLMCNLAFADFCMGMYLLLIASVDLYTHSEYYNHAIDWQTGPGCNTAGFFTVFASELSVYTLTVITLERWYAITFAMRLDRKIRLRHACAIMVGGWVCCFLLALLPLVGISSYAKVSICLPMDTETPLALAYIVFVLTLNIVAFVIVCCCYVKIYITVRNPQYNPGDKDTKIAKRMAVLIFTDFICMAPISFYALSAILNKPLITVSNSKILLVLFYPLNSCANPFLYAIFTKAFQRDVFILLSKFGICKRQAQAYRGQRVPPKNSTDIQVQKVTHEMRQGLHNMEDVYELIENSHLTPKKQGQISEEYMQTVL
row,SMILES,Potency
1,Cc1[nH]cnc1CN1CCc2c(c3ccccc3n2C)C1=O,inactive
2,CCOC(=O)/C=C/C(=O)OCC,inactive
3,CCOC(=O)c1ccc(O)c(O)c1,inactive
4,c1ccc2c(c1)CCc1ccccc1N2,inactive
5,C=C1C[C@@]23CC[C@H]4[C@@](C)(CCC[C@@]4(C)C(=O)O[C@@H]4O[C@H](CO)[C@@H](O)[C@H](O)[C@H]4O)[C@@H]2CC[C@]1(O[C@@H]1O[C@H](CO)[C@@H](O)[C@H](O[C@@H]2O[C@H](CO)[C@@H](O)[C@H](O)[C@H]2O)[C@H]1O[C@@H]1O[C@H](CO)[C@@H](O)[C@H](O)[C@H]1O)C3,inactive
6,Cc1cc2c(OCC(CNC(C)(C)C)OC(=O)c3ccccc3)cccc2[nH]1 (stereo not given),inactive
7,c1csc(SSc2cccs2)c1,inactive
8,CCC(OCCCOC)OC(C)=O (stereo not given),inactive
9,CN1CCCC(CC2c3ccccc3Sc3ccccc32)C1 (stereo not given),29.8 µM (active)
10,CCOC(=O)OC(C)OC(=O)[C@@H]1N2C(=O)[C@@H](NC(=O)[C@H](N)c3ccccc3)[C@H]2SC1(C)C (stereo not given in full),inactive
11,C1COC1,inactive
12,CN1C(=O)N(c2ccccc2Br)Cc2cnc(Nc3ccc4c(c3)OCC(CO)O4)nc21 (stereo not given),inactive
13,CC(CCC(=O)O)C(=O)O (stereo not given),inactive
14,CCOC(=O)C1=C(C)NC(C)=C(C(=O)OC)C1c1cccc(Cl)c1Cl (stereo not given),inactive
15,O=C1Cc2cc(Cl)ccc2N1,inactive
16,OCCOCC#CCOCCO,inactive
17,C=C(C)CCCC(C)CCO (stereo not given),inactive
18,C[C@@H]1CN(CCCn2c3ccccc3c3ccccc32)C[C@H](C)N1,33.5 µM (active)
19,COC(=O)c1nc(Cl)c(Cl)nc1N,inactive
20,Cc1cc(C)cc(N)c1,inactive

row,SMILES,Potency
1,NC1[C@H]2CN(c3nc4c(cc3F)c(=O)c(C(=O)O)cn4-c3ccc(F)cc3F)C[C@@H]12 (stereo not given in full),inactive
2,C=C(C)C(=O)OCCCCCCCCCCCCC,inactive
3,CCCCC(CC)COP(=O)(O)O (stereo not given),inactive
4,O[C@@H]1CO[C@H]2[C@@H]1OC[C@@H]2O,inactive
5,O=[N+]([O-])c1cc(C2CCCCC2)c(O)c([N+](=O)[O-])c1,inactive
6,CC(=O)Oc1ccc([N+](=O)[O-])cc1CCl,inactive
7,O=c1[nH]ncc2ccccc12,inactive
8,Cc1ccc(C(C)(C)O)cc1,inactive
9,CCC1(CO)COCOC1,inactive
10,CCOc1ccc(Cc2nccc3cc(OCC)c(OCC)cc23)cc1OCC,inactive
11,Cc1ccc2c(Br)cc(Br)c(O)c2n1,inactive
12,O=C(CCCN1CC=C(n2c(=O)[nH]c3ccccc32)CC1)c1ccc(F)cc1,inactive
13,O=C1CCCCCCCCCCOCCCCO1,inactive
14,CC1(C)[C@@H](OC(=O)CCC(=O)O)CC[C@]2(C)[C@H]3C(=O)C=C4[C@@H]5C[C@@](C)(C(=O)O)CC[C@]5(C)CC[C@@]4(C)[C@]3(C)CC[C@@H]12,inactive
15,CC(=O)c1ccc([N+](=O)[O-])cc1,inactive
16,CCCCC(CC)CN (stereo not given),inactive
17,CC(CO)CO,inactive
18,CC(=O)OCC(=O)NCCCOc1cccc(CN2CCCCC2)c1,inactive
19,O=C1c2ccccc2C(=O)C1c1nc2ccccc2c(Br)c1O,inactive
20,CC1(C)O[C@@H]2C[C@H]3[C@@H]4C[C@H](F)C5=CC(=O)C=C[C@]5(C)[C@H]4[C@@H](O)C[C@]3(C)[C@]2(C(=O)CO)O1,inactive
